High-throughput results (PubChem BioAssay)
LmPK inhibitor: blocks Leishmania mexicana pyruvate kinase activity | Q27686 | purified LmPK, Kinase-Glo ATP luminescence, 1 h | Potency, µM (top dose mostly 57.5 µM), for the others: top-dose activity change, negative = inhibition, most hits filed as inhibitors | actives 0.37% (n = 290,000); note: potency is the fitted concentration of half-maximal effect; % is set by controls: 0 for no effect and ±100 for the full control effect
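qHTS format; LmPK 0.1 nM; substrates PEP 0.5 mM and ADP 0.1 mM. One-hour room-temperature incubation, then coupled luciferase luminescence; 0.5 nM enzyme wells mark activation.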
NS1 function inh: inhibitors of influenza NS1 protein function; Potency, µM (titrated, usually from 46.1 µM), for the others: top-dose activity, positive = more growth; actives 0.4% (n = 270,000); calls by dose curve; note: potency is the fitted concentration of half-maximal effect; actives are rising curves; nearly all actives have a fitted effect of over 50% in size
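S. cerevisiae expressing influenza A NS1, grown in glucose, washed, then diluted 1:100 into pH 6.0 -URA galactose medium with 23 nl compound. Growth recovery read as OD600; NS1-free strain serves as control.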
Shiga inhibitor: inhibitors of Shiga toxin in Vero cells. Vero cells, Shiga toxin protein synthesis inhibition reporter. inhibition, % at 38.7 µM. actives 9.2% (n = 290,000); in the data active = inhibition mostly above about 28%, no sharp cut-off; inactive = mostly below about 43%; note: 0% is about no effect
Giardia FBPA inh-1: inhibitors of Giardia lamblia fructose-1,6-bisphosphate aldolase; Potency, µM (highest dose often 59.6 µM), without a hit: top-dose activity, negative = inhibition, actives largely listed as inhibitors; purified Giardia FBPA; A8B2U2; actives 0.71% (n = 290,000); note: potency is the fitted concentration of half-maximal effect; % is set by controls: 0 for no effect and ±100 for the full control effect; nearly all actives have a fitted effect of over 55% in size
Target sequence (A8B2U2 whole entry, looked up): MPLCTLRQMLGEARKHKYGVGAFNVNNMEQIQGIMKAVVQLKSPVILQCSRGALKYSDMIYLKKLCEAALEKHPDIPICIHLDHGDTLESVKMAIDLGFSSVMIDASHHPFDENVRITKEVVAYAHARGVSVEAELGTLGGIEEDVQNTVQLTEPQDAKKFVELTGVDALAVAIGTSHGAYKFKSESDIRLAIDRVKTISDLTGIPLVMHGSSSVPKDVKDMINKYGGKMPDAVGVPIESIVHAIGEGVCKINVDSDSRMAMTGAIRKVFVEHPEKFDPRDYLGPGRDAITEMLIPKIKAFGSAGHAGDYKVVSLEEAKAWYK
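40 nM FBPA preincubated 10 min at RT with compound (up to 57.5 uM final), then substrate plus GAPDH/TPI/NAD/arsenate coupling and diaphorase/resazurin added. Fluorescence read after 20 min at RT, 525/598 nm.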
Cycloheximide cs: counter-screen for Shiga toxin inhibitors: cycloheximide protein synthesis inhibition. cell reporter, cycloheximide protein synthesis inhibition counterscreen. max response, %. AID 2314. actives 12% (n = 300,000); in the data active = max response mostly above about 13%, no sharp cut-off; inactive = mostly below about 14%; note: read at 38.3 µM for the half of the compounds with a filed dose; 0% is about no effect
Giardia growth: Giardia lamblia growth inhibition | actives 5% (n = 1,500) | Potency, µM (doses to about 57.5 µM), for inactives: top-dose activity change, negative = inhibition, hits mostly inhibitors | shares compounds with Giardia FBPA inh-1 | Giardia lamblia trophozoite growth inhibition;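 note: potency is the fitted concentration of half-maximal effect; trophozoites exposed to compound for 48 h at 37 °C; % is set by controls: 0 for no effect and ±100 for the full control effect; nearly all actives have a fitted effect of over 70% in size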
Mammal cell tox: toxic to mammalian cells in Giardia aldolase counter-screen. shares compounds with Giardia FBPA inh-1. mammalian cell viability counter-screen, qHTS. Potency, µM (top dose mostly 57.5 µM), without a hit: at the top dose viability change, negative = toxicity, actives largely listed as inhibitors. actives 4% (n = 1,500);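 note: Chinese hamster ovary cells used as mammalian cytotoxicity surrogate; viability measured as cellular ATP by luminescence; potency is the fitted concentration of half-maximal effect; compound exposure lasted 48 h before reading; % is set by controls: 0 for no effect and ±100 for the full control effect; nearly all actives have a fitted effect of over 60% in size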
Giardia FBPA inh-2: confirmation of Giardia fructose-bisphosphate aldolase inhibitors. Potency, µM (titrated, usually from 57.5 µM), inactives show top-dose activity change, negative = inhibition, hits mostly inhibitors. shares compounds with Giardia FBPA inh-1. actives 5% (n = 1,500). purified Giardia aldolase enzyme activity, qHTS. AID 2787; note: potency is the fitted concentration of half-maximal effect; % is set by controls: 0 for no effect and ±100 for the full control effect; nearly all actives have a fitted effect of over 45% in size
Rabbit FBPA inh: selectivity test for Giardia aldolase inhibitors: rabbit aldolase | Rabbit muscle FBPA enzyme inhibition, selectivity counter-screen | AID 2794 | actives 4% (n = 1,500) | shares compounds with Giardia FBPA inh-1 | Potency, µM (doses to about 57.5 µM), for inactives: at the highest dose activity, negative = inhibition, hits mostly inhibitors; note: potency is the fitted concentration of half-maximal effect; % is set by controls: 0 for no effect and ±100 for the full control effect; nearly all actives have a fitted effect of over 60% in size
Target sequence (P00883 whole entry, looked up): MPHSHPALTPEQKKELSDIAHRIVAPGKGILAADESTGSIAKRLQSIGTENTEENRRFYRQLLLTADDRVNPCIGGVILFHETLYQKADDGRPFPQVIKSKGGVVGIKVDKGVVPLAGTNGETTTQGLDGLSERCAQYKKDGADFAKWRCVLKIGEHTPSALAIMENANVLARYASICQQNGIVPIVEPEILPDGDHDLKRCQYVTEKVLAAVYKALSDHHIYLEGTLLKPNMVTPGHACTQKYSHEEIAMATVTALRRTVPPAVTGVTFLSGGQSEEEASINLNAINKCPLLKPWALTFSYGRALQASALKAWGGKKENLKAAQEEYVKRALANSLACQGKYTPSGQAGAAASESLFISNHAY
GAPDH counter: counter-screen for Giardia aldolase inhibitors: GAPDH coupling enzyme; actives 6% (n = 1,500); GAPDH coupling enzyme counterscreen, biochemical, qHTS; Potency, µM (series often up to 57.5 µM), for inactives: at the highest dose activity change, negative = inhibition, usual class: inhibitors; shares compounds with Giardia FBPA inh-1; note: potency is the fitted concentration of half-maximal effect; % is set by controls: 0 for no effect and ±100 for the full control effect; nearly all actives have a fitted effect of over 55% in size
The depositor's hits bear a star; [ ] = another dose, or the depositor's remark. In the library only some 14% were active in any assay of this set; here they are far more common. Unless noted, calls come from the whole dose curve; as a rule, active = well fitted curve in the direction sought with a large enough effect; inconclusive = small, poorly fitted or top-dose-only effect, or another doubt; inactive = no such curve, though single readings can be large; an effect the other way counts as inactive or inconclusive.

Screening c1ccc(COC[C@@H]2CO2)cc1 returned Shiga inhibitor 5, Giardia FBPA inh-1 2% and Cycloheximide cs -1.
For Cc1cccc(/C=N/NC(=O)Cn2nnnc2N)n1 the results were LmPK inhibitor -4%, NS1 function inh -1%, Shiga inhibitor -8, Giardia FBPA inh-1 18µM*, Cycloheximide cs 10, Giardia growth 11%, Mammal cell tox -3%, Giardia FBPA inh-2 3%, Rabbit FBPA inh 8% and GAPDH counter 10%.
For COc1ccc(OC)c(C2CC(=O)N3CN(c4cccc(Cl)c4)CSC3=C2C#N)c1 (centres undefined) the results were LmPK inhibitor 5%, NS1 function inh -11%, Shiga inhibitor 4, Giardia FBPA inh-1 3.5µM*, Cycloheximide cs 1, Giardia growth 21%, Mammal cell tox 5%, Giardia FBPA inh-2 -17%, Rabbit FBPA inh -24% and GAPDH counter -19%.
Screening COC(=O)C(=O)Nc1cccc2cccnc12 returned Shiga inhibitor -8 and Cycloheximide cs -1.
COc1cc(NC(=O)COC(=O)CNC(=O)c2ccc(C)cc2)c(C)cc1[N+](=O)[O-] was read as LmPK inhibitor 2%, NS1 function inh 7%, Shiga inhibitor -16, Giardia FBPA inh-1 12% and Cycloheximide cs 2.
`COc1cc(C(=O)NCCCCc2ccccc2)cc(OC)c1OC` gave LmPK inhibitor 0%, NS1 function inh -7%, Shiga inhibitor -11, Giardia FBPA inh-1 3% and Cycloheximide cs -1.
COc1ccc(-n2c(C)cc(/C=N/Nc3nnc(C)n3N)c2C)cc1 was read as LmPK inhibitor 0%, NS1 function inh -11%, Shiga inhibitor 33, Giardia FBPA inh-1 6.3µM*, Cycloheximide cs 19*, Giardia growth 9%[10.4 µM], Mammal cell tox 10%, Giardia FBPA inh-2 20µM*, Rabbit FBPA inh inconclusive and GAPDH counter inconclusive.
Screening CC(C)(C)N(Cc1ccccc1)C(=O)c1cc2ccccc2o1 returned LmPK inhibitor -4%, NS1 function inh 3%, Shiga inhibitor -10, Giardia FBPA inh-1 -2% and Cycloheximide cs 1.
O=C(CN1CCN(Cc2ccc(F)cc2)CC1)Nc1nc2ccccc2s1 was read as LmPK inhibitor 17%, NS1 function inh 13%, Shiga inhibitor -10, Giardia FBPA inh-1 14µM*, Cycloheximide cs -2, Giardia growth -29%, Mammal cell tox 1%, Giardia FBPA inh-2 10%, Rabbit FBPA inh 1% and GAPDH counter 14%.
O=C(COc1ccccc1)N=C1SC2CS(=O)(=O)CC2N1c1ccccc1F (centres undefined) was read as LmPK inhibitor 3%, NS1 function inh -3%, Shiga inhibitor -6, Giardia FBPA inh-1 10% and Cycloheximide cs -2.
`Cc1ccccc1NC(=O)CN1CCN(C)CC1` gave LmPK inhibitor -2%, NS1 function inh 8%, Shiga inhibitor -6, Giardia FBPA inh-1 25µM*, Cycloheximide cs -7, Giardia growth 11%, Mammal cell tox -1%, Giardia FBPA inh-2 1%, Rabbit FBPA inh 9% and GAPDH counter 12%.
NS(=O)(=O)c1ccc(CCNCC#Cc2ccccc2)cc1 was read as LmPK inhibitor -2%, NS1 function inh 20%, Shiga inhibitor -8, Giardia FBPA inh-1 22µM*, Cycloheximide cs 1, Giardia growth 43%, Mammal cell tox -7%, Giardia FBPA inh-2 0%, Rabbit FBPA inh -1% and GAPDH counter 9%.
For Cc1cc(=O)n2[nH]c(C)c(-c3ccccc3)c2n1 the results were LmPK inhibitor -1%, NS1 function inh 4%, Shiga inhibitor -8, Giardia FBPA inh-1 3% and Cycloheximide cs -3.
Cc1ccc(-n2ncc3c2CCCC3NC(=O)CCc2cnccn2)cc1C (centres undefined) was read as LmPK inhibitor 1%, NS1 function inh 3%, Shiga inhibitor -4, Giardia FBPA inh-1 12% and Cycloheximide cs -1.
Cc1ccccc1C(=O)Nc1nnc(-c2ccc(F)cc2)o1 was read as LmPK inhibitor 2%, NS1 function inh -155%, Shiga inhibitor -3, Giardia FBPA inh-1 18% and Cycloheximide cs -4.
Cc1ccc(CN2CCCC(C(=O)N3CCCC3)C2)cc1 (centres undefined) was read as LmPK inhibitor -4%, NS1 function inh -3%, Shiga inhibitor 2, Giardia FBPA inh-1 25µM*, Cycloheximide cs -4, Giardia growth -4%[10.4 µM], Mammal cell tox 9%, Giardia FBPA inh-2 6%, Rabbit FBPA inh 8% and GAPDH counter 5%.
CC(=O)c1sc(C(C)(C)C)cc1NC(=O)c1ccccc1C(=O)O was read as LmPK inhibitor -11%, NS1 function inh 3%, Shiga inhibitor 4, Giardia FBPA inh-1 inconclusive and Cycloheximide cs -4.
Cn1cc(Br)c(C(=O)NC(=S)Nc2ccc(S(N)(=O)=O)cc2)n1 was read as LmPK inhibitor -8%, NS1 function inh 3%, Shiga inhibitor -9, Giardia FBPA inh-1 16µM*, Cycloheximide cs -4, Giardia growth -26%, Mammal cell tox 10%, Giardia FBPA inh-2 3%, Rabbit FBPA inh 9% and GAPDH counter 12%.
For N#CC1=C(N)Oc2c(O)cc3ccccc3c2C1c1ccsc1 (centres undefined) the results were LmPK inhibitor 1%, NS1 function inh 7%, Shiga inhibitor -9, Giardia FBPA inh-1 18µM*, Cycloheximide cs 0, Giardia growth 7%[10.4 µM], Mammal cell tox 0%, Giardia FBPA inh-2 inconclusive, Rabbit FBPA inh inconclusive and GAPDH counter inconclusive.
Screening Cc1ccc(NC(=O)c2cc3ccccc3oc2=O)cc1S(=O)(=O)N(C)C returned LmPK inhibitor -2%, Shiga inhibitor -22, Giardia FBPA inh-1 6% and Cycloheximide cs 0.
